Source: PubChem BioAssay
D1 agonist – agonists of human D1 dopamine receptor. activation, % at 2 µM. actives 1% (n = 360,000). HEK293 T-REx D1 cells, calcium flux, agonist mode
Target sequence (P21728 whole entry, looked up): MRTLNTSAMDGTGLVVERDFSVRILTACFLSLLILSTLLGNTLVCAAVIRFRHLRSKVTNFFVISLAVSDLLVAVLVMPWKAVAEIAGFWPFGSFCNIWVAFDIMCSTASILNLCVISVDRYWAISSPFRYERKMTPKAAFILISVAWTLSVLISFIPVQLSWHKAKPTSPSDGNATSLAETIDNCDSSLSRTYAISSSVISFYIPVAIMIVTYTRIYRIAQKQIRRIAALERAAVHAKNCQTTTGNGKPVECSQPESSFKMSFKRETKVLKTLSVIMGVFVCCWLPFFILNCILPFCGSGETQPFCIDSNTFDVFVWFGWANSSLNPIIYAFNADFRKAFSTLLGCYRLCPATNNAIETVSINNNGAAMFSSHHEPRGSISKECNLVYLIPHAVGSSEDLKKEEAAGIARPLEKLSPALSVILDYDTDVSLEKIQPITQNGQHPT
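Inducible HEK293 T-REx D1 cells, force-coupled to calcium signalling, were plated at 4000 cells/well with tetracycline and held overnight at 30 C. After no-wash calcium dye loading, compound-evoked calcium rise over 180 s flagged agonists.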
D1 potentiator – human D1 dopamine receptor positive modulation. AID 504651. potentiation, % at 10 µM. HEK293 TREx D1 cells, calcium flux, dopamine EC20 potentiation. actives 0.036% (n = 360,000); in the data active = potentiation above about 30%
TRHR enhancer – allosteric enhancers of human TRH receptor. P34981. TRHR cells, fluo-8 calcium fluorescence, EC20 TRH enhancement. enhancement, % at 2 µM. actives 0.66% (n = 360,000). AID 493056; in the data active = enhancement above about 30%
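Enhancer read-out: after compound pinning and an initial kinetic agonist-mode read, an EC20 of TRH (10 nM final) was injected and fluo-8 calcium signal (Ex 480/Em 530) followed at 1 s/cycle for 100 cycles in TRHR-expressing cells.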
TRHR agonist – agonists of human TRH receptor; P34981; TRHR cells, calcium flux fluo-8, FDSS agonist mode; activation, % at 2 µM; actives 0.18% (n = 360,000); AID 493084
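Read-out: compound-evoked intracellular calcium rise in TRHR cells, fluo-8 dye, kinetic FDSS fluorescence at 1 s/cycle following a 10-cycle baseline. Cells cultured overnight before dye loading (30 min–1.5 h, RT).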
D1 antag – blocks dopamine activation of the human D1 receptor; P21728; HEK293 TREx D1 cells, calcium flux, dopamine EC80; hits give low values; activity change, negative = inhibition, % at 10 µM; actives 3.2% (n = 360,000); AID 504652; in the data active = activity change below about -30%
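Allosteric or orthosteric antagonism assessed as attenuation of the calcium response to EC80 dopamine, added 180 s after compound, in induced HEK293 Trex D1 cells loaded with no-wash calcium dye.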
Epigenetic reg – epigenetic control regulation, reporter derepression. AID 1865. actives 0.2% (n = 280,000). Potency, µM (titrated, usually from 53.9 µM), usual class: activators. murine LDR cells, GFP reporter derepression, 30 h; active = well fitted activation curve with a large enough effect; note: nearly all actives have a fitted effect of over 60% in size
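In this reporter-derepression format, murine cells bearing a silenced integrated CMV-GFP locus incubate with test compound (30 h, 37 C), then are washed and imaged; fluorescent objects of 20–120 um count as induced cells.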
Hits are given with their value; n = inactive; u = inconclusive; x = not tested or not shown; ! = not confirmed by another sample; [ ] = dose if it differs, or a comment. Most compounds without a hit are left out; they make up all but 4.6% or so of the library. Cut-off read from the data, not from the text of the source, unless noted: active = activation above about 30%; inactive = the rest.

SMILES | D1 agonist | D1 potentiator | TRHR enhancer | TRHR agonist | D1 antag | Epigenetic reg
COc1cc(NC(=O)c2cc3cc4ccc(OC)c(Cl)c4nc3s2)cc(OC)c1 | n | n | n | n | n | n
Cc1cccnc1NC(=O)C1CCN(S(=O)(=O)c2ccc3c(c2)CCC(=O)N3)CC1 | n | n | n | n | -43 | n
CCO[C@H]1OC(C(=O)NC2CC2)=C[C@@H](c2ccc(Br)cc2)[C@@H]1CCCO | n | n | n | n | -59 | n
COc1cc(C(CCN2CCOCC2)c2c(OC)cc(OC)c3ccc(=O)oc23)cc(OC)c1OC (centres undefined) | x | x | x | x | x | n
Cc1ccc(S(=O)(=O)N2CCCC(C(=O)Nc3ccc(C(=O)O)cc3)C2)cc1Cl (centres undefined) | n | n | n | n | -33 | n
CSc1ccccc1NC(=O)Nc1cccc(F)c1 | n | n | n | n | n | n
COc1ccc(-c2nsc(NC(=O)c3ccccc3Br)n2)cc1 | n | n | n | n | n | n
CCc1ccccc1NC(=O)Nc1cccc(F)c1 | n | n | n | n | -42.4 | n
Cc1cc(C)c2[nH]c(=O)c(CN(CC3CCCO3)S(=O)(=O)c3ccc4c(c3)OCCO4)cc2c1 (centres undefined) | n | n | n | n | n | n
Cc1ccc(CNC(=O)C2CCCN(S(=O)(=O)c3cn(C)cn3)C2)cc1 (centres undefined) | n | n | n | n | n | n
CCOC(=O)c1ccccc1NC(=O)c1nn(C)c2c1COc1ccccc1-2 | n | n | n | n | n | n
CCOc1ccc(NC(=O)Cn2cc(C(=O)c3ccc(OCC)cc3)c(=O)c3cc4c(cc32)OCCO4)cc1 | n | n | n | n | n | 20µM
O=C(NC(=S)NCc1cccnc1)c1cc2ccccc2o1 | n | n | n | n | n | n
CC(C)(C)c1ccc(C(=O)Nc2cccc([N+](=O)[O-])c2)cc1 | n | n | n | n | n | n
Cc1cc(=O)n(C)c2ccc(S(=O)(=O)N3CCOCC3)cc12 | n | n | n | n | n | x
Cc1c2cnn(-c3ccccc3)c(=O)c2c(C)n1CC(=O)NCc1ccccc1Br | n | n | n | n | n | n
O[C@@H](c1cc(C(F)(F)F)nc2c(C(F)(F)F)cccc12)[C@H]1CCCCN1 | 44 | n | n | n | n | x
COc1cccc(OC)c1CN1CCCC(C(=O)c2ccccc2SC)C1 (centres undefined) | n | n | n | n | -56.7 | n
COC(=O)c1ccc2c(c1)N(CC(=O)Nc1cccc(Cl)c1C)C(=O)c1ccccc1S2 | n | n | n | n | n | u
COc1ccc(/C=C/C(=O)Nc2ccc(-c3nnc4n3CCCCC4)cc2)c(OC)c1 | n | n | 35 | n | n | n
Clc1cccc(Cl)c1CNc1ccc(N2CCCC2)cc1 | n | n | 31.0 | n | n | n
Cc1ccnc(SCC(=O)N2CCc3ccccc3C2)n1 | n | n | n | n | n | n
COc1ccc(COCC(O)CN2CCN(S(=O)(=O)c3ccc(C(C)C)cc3)CC2)cc1 (centres undefined) | n | n | n | n | -30 | x
CCCCc1ccc(NC(=S)NCc2cccs2)cc1 | n | n | n | n | -32 | n
Cc1ccc(Cl)c(OC(=O)Cn2cnc3c2c(=O)n(C)c(=O)n3C)c1 | n | n | n | n | -40.9 | n
SMILES | D1 agonist | D1 potentiator | TRHR enhancer | TRHR agonist | D1 antag | Epigenetic reg
O=C1/C(=C/c2cccc(F)c2)Oc2cc(O)ccc21 | 34.5 | n | n | n | -36.4 | x
Cc1nn(CCC(=O)Nc2cc(F)ccc2F)c(=O)c2nn(-c3ccccc3)c(C)c12 | n | n | n | n | n | n
CCN(Cc1ccccc1)C(=O)c1cccc(S(=O)(=O)N2CCN(c3ccc(F)cc3)CC2)c1 | n | n | n | n | -63 | x
Cc1cc(NC(=O)/C(C#N)=C/c2ccco2)n(-c2ccccc2)n1 | n | n | n | n | n | n
COc1cccc2sc(N(Cc3cccnc3)C(=O)c3ccc4c(c3)OCCO4)nc12 | n | n | n | n | n | n
CCS(=O)(=O)/N=C(\N)c1ccccc1 | n | n | n | n | n | n
O=C(O)CCCCCNC(=O)CCn1cnc2ccccc2c1=O | n | n | n | n | -50.6 | n
